Growth data for 9 compounds are collected here from PubChem BioAssay (NCI).

Test systems include RPMI-8226 leukemia; OVCAR-8 ovarian; OVCAR-5 ovarian; OVCAR-4 ovarian; SK-OV-3 ovarian; IGROV1 ovarian; OVCAR-3 ovarian; HS 578T breast; NCI/ADR-RES ovarian; T-47D breast; BT-549 breast; MDA-MB-435 melanoma; SW-620 colon; MCF7 breast; HCT-116 colon; HCC-2998 colon; KM12 colon.
Assay in all cases: NCI-60 one-dose screen, 48 h (100 = growth as untreated, 0 = no growth, -100 = all killed)
Common to all, as to settings: 10 µM unless noted

About 83,000 compounds went through this panel and 20% of them were active in at least one assay; those are over-represented in the sample as a whole.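 Compound tested at a single concentration for 48 hours in 96-well plates; a percent growth value below 10 was scored as active.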 A number with no mark means an inactive call. Calls of active or inactive are those of the source.

With `COc1ccc(C(=O)C(C)Br)cc1OC` (stereo not drawn), the growth with RPMI-8226 leukemia is 85.5%; in the test on OVCAR-8 ovarian, 88.3%; in the test with OVCAR-5 ovarian, 84.7%; with OVCAR-4 ovarian, 84%; in the test with SK-OV-3 ovarian it was 115%; with IGROV1 ovarian, 76.5%. Besides, the growth with OVCAR-3 ovarian is 61.5%; in the test on HS 578T breast, 95.2%; in the test on NCI/ADR-RES ovarian it was 96.1%; in the test on T-47D breast, 82.6%; in the test on BT-549 breast, 94.3%; in the test with MDA-MB-435 melanoma, 87.4%. Besides, the growth with SW-620 colon is 40.8%; in the test on MCF7 breast it was 84.4%; with HCT-116 colon it was 52.2%; with HCC-2998 colon it was 101%; with KM12 colon it was 93.3%.

Turning to `CN1C(=O)C(=Cc2cn(Cc3ccccc3)c3ccc(Br)cc23)C(=O)N(C)C1=O`, the growth was 92.6% with RPMI-8226 leukemia; 97.9% in the test on OVCAR-8 ovarian; 14% with OVCAR-5 ovarian; 107% in the test with OVCAR-4 ovarian; 90.4% in the test on SK-OV-3 ovarian; 97.3% with IGROV1 ovarian. Besides, the growth in the test with OVCAR-3 ovarian was 103%; in the test with HS 578T breast, 113%; with NCI/ADR-RES ovarian, 96.9%; in the test on T-47D breast, 83.7%; in the test with BT-549 breast, 102%; with MDA-MB-435 melanoma it was 102%. In addition, the growth was 108% with SW-620 colon; 87% in the test on MCF7 breast; 101% with HCT-116 colon; 107% in the test on HCC-2998 colon; 102% in the test with KM12 colon.

For the compound `CN(C)c1cccc2c(S(=O)(=O)N[C@H]3CC[C@H]4[C@@H]5CCc6cc(O)ccc6[C@H]5CC[C@]34C)cccc12`, the growth with RPMI-8226 leukemia was 7.82% (active); in the test on OVCAR-8 ovarian, 45.8%; in the test on OVCAR-5 ovarian it was 78.1%; with OVCAR-4 ovarian, 50.6%; in the test on SK-OV-3 ovarian, 33.3%; in the test on IGROV1 ovarian, 33.1%. The growth is 19.7% with OVCAR-3 ovarian; 56.5% with HS 578T breast; 12.3% with NCI/ADR-RES ovarian; 21.5% in the test with T-47D breast; 35.9% with BT-549 breast; -46.4% (active) in the test with MDA-MB-435 melanoma. The growth in the test with SW-620 colon is 24.8%; with MCF7 breast it was 12.9%; in the test with HCT-116 colon it was 13.1%; in the test on HCC-2998 colon, 60.6%; in the test on KM12 colon, 18.5%.

On to `Cc1ccc2c(c1)C(=O)/C(=C/c1ncc([N+](=O)[O-])n1C)O2`, for which the growth in the test on RPMI-8226 leukemia is -12.4% (active); in the test on OVCAR-8 ovarian, -30.8% (active); with OVCAR-5 ovarian, 8.96% (active); in the test on OVCAR-4 ovarian it was 21.8%; in the test with SK-OV-3 ovarian it was 0.948% (active); in the test on IGROV1 ovarian, -26.5% (active). The growth was -46.9% (active) in the test on OVCAR-3 ovarian; -10.2% (active) in the test with HS 578T breast; -3.98% (active) with NCI/ADR-RES ovarian; 90.3% with T-47D breast; -25.9% (active) with BT-549 breast; -80.6% (active) in the test with MDA-MB-435 melanoma. For the same compound, the growth in the test on SW-620 colon was -32.5% (active); with MCF7 breast, -1.55% (active); in the test on HCT-116 colon, 7.67% (active); in the test on HCC-2998 colon it was -44% (active); in the test with KM12 colon it was -48.4% (active).

On to `Cc1nc2cc(NC(=O)CN3CCN(CCN4C(=O)c5cccc6cccc(c56)C4=O)CC3)ccc2s1`, for which the growth is 28.9% in the test on RPMI-8226 leukemia; 30.2% with OVCAR-8 ovarian; 72% in the test on OVCAR-5 ovarian; 61.4% with OVCAR-4 ovarian; 66.3% in the test on SK-OV-3 ovarian; 44% with IGROV1 ovarian. In addition, the growth in the test on OVCAR-3 ovarian is 74.3%; with HS 578T breast, 69.5%; in the test on NCI/ADR-RES ovarian, 45.9%; with T-47D breast, 50.7%; in the test with BT-549 breast, 70.1%; in the test on MDA-MB-435 melanoma it was 57.8%. Besides, the growth in the test with SW-620 colon was 31.4%; in the test with MCF7 breast it was 32.5%; with HCT-116 colon, 22.3%; in the test on HCC-2998 colon it was 59.4%; with KM12 colon, 51.6%.

For `O=C1/C(=C/c2ccc([N+](=O)[O-])o2)Oc2ccc(Br)cc21`, the growth in the test on RPMI-8226 leukemia was 84.2%; in the test on OVCAR-8 ovarian it was 6.99% (active); in the test on OVCAR-5 ovarian it was 105%; in the test with OVCAR-4 ovarian, 5.15% (active); in the test on SK-OV-3 ovarian it was 92.1%; in the test on IGROV1 ovarian, -17.9% (active). Further, the growth in the test with OVCAR-3 ovarian was -43.1% (active); with HS 578T breast, 106%; with NCI/ADR-RES ovarian it was 98.3%; in the test with T-47D breast, 58%; in the test on BT-549 breast, -54.1% (active); in the test with MDA-MB-435 melanoma it was -40.7% (active). Moreover, the growth was -70.5% (active) in the test on SW-620 colon; 16.7% with MCF7 breast; -64% (active) in the test with HCT-116 colon; 102% in the test with HCC-2998 colon; 87.1% in the test on KM12 colon.

With `CCCCCCCCCCCCCCCCN=C(CC(=O)O)C(=O)O`, the growth in the test on RPMI-8226 leukemia was 103%; with OVCAR-8 ovarian it was 107%; with OVCAR-5 ovarian it was 116%; in the test on OVCAR-4 ovarian, 34.8%; in the test on SK-OV-3 ovarian, 105%; in the test on IGROV1 ovarian, 88.6%. In addition, the growth in the test on OVCAR-3 ovarian was 107%; with HS 578T breast, 96.9%; in the test with NCI/ADR-RES ovarian, 105%; in the test with T-47D breast, 102%; in the test on BT-549 breast, 101%; with MDA-MB-435 melanoma it was 96.7%. In addition, the growth in the test with SW-620 colon is 101%; in the test on MCF7 breast, 86.5%; in the test on HCT-116 colon, 87.2%; in the test with HCC-2998 colon, 104%; with KM12 colon it was 100%.

On to `O=C1CCCN1C1CCN(Cc2cc3ccccc3[nH]c2=O)c2ccccc21` (stereo not drawn), for which the growth with RPMI-8226 leukemia was 3.19% (active); with OVCAR-8 ovarian it was 101%; in the test with OVCAR-5 ovarian, 91.3%; in the test with OVCAR-4 ovarian, 82.6%; in the test on SK-OV-3 ovarian, 93.8%; in the test on IGROV1 ovarian, 90%. Besides, the growth in the test on OVCAR-3 ovarian is 98.8%; with HS 578T breast, 98%; in the test on NCI/ADR-RES ovarian, 97.4%; with T-47D breast, 60.1%; with BT-549 breast, 98.2%; in the test on MDA-MB-435 melanoma, 93.5%. In addition, the growth in the test on SW-620 colon is 96.3%; with MCF7 breast, 92.8%; in the test with HCT-116 colon, 82.6%; in the test on HCC-2998 colon, 96.4%; in the test on KM12 colon, 98.1%.

Turning to `N#Cc1cnc2cc(OC[C@H](O)CO)c(NC(=O)CC3CSSC3)cc2c1Nc1ccc(OCc2cccc(F)c2)c(Cl)c1`, the growth was -68.9% (active) with RPMI-8226 leukemia; -54.6% (active) in the test on OVCAR-8 ovarian; -47.8% (active) in the test on OVCAR-5 ovarian; -62.9% (active) with OVCAR-4 ovarian; -87.5% (active) in the test with SK-OV-3 ovarian; -41.8% (active) in the test on IGROV1 ovarian. Moreover, the growth was -89.2% (active) in the test with OVCAR-3 ovarian; -44.7% (active) in the test with HS 578T breast; 87.8% in the test on NCI/ADR-RES ovarian; -61.1% (active) in the test with T-47D breast; -62.2% (active) in the test with BT-549 breast; -82.7% (active) with MDA-MB-435 melanoma. The growth in the test on SW-620 colon is -70.8% (active); in the test on MCF7 breast, -69.2% (active); in the test on HCT-116 colon, -42.8% (active); in the test on HCC-2998 colon it was -81.9% (active); in the test with KM12 colon, -81.8% (active).
